Test results as given in the OligoGym collection.

Biological target: PDE1C
Assay: pooled miR-30 sensor sort-seq; sequence = guide strand
Details: shRNA
Note: reference of the scale not given here.

Sequence | sensor-assay potency score (higher = more potent)
ATTCTCTCCACAAATATCCCAG | -0.723
TTTGAAGTCACCATTCTGTTGC | 0.443
TTGAGTAAAAATCTCACGTTGT | 0.531
TTTTCCTCTGCTTCCTTCTTGG | -0.143
AATTGTTTGACCAAAGACCGTA | 0.319
TTTTCTTTGAATCATTTCCGAT | -1.12
TGAACGATGCTCTTGAACCGGG | -0.343
TAAGATCTACCACTGAAGCTTC | -0.318
TAGAGTGATCCTTCTTGTCTGT | 0.0178

Biological target: PDE8B
Assay: as above
Details: shRNA

Sequence | sensor-assay potency score (higher = more potent)
TTGCATTCACAGTCGCTGCCTT | -0.0743
TAGCAAGCAATTATGCTGCTAT | 0.445
TTAGTAAACACATACTCGTTTC | -0.767
TCTTAGTAAACACATACTCGTT | -0.91
TATATTTATAACCTTTGTGATG | -1.47
TTAAAAACTCACATACTCCAAA | -0.433
ATTGATTATATTTATAACCTTT | -0.571
TACAATAATTTCATGATGCTTA | -0.231
TTCATCTTTGGTACCCAGCTGA | -0.0849
ATCGCTCTGACTATCTTCCTTT | -0.16
AATCTCTAGAACTCTGTCCAAG | -1.58
TAAACACATACTCGTTTCCTGA | -0.83

Biological target: PDGFRB
Assay: as above
Details: shRNA

Sequence | sensor-assay potency score (higher = more potent)
AAAGTCACAGATCTTGACCAGC | -0.788
TTGCTGTAGAGCTCCGCGCTGG | -0.717
TAGCACTGGAGACTCGTTGATC | -0.385
TTGGTCAGTGTGAGCACGCTGG | -0.355
TTGATCAAAGTTGCTCGGCAGG | -0.679
TAACAGGAGAGACAGCAACAGC | -1.23
TTTGATGGCATTGTAGAACTGC | 0.772
TCTTTTTGTAACCTTCGCCCAA | -0.683
TAGTCCACCGACTCGTCCTTGC | -0.654
TTGACGGCCACTTTCATCGTGG | -0.193
TCAGCTCTGACACATACCGGGT | -1.42

Biological target: PDIA5
Assay: as above
Details: shRNA

Sequence | sensor-assay potency score (higher = more potent)
TAGAACATGACCAAGGTGTGTT | 0.669
TTTGACACAGTCAACAGCGGCA | -0.283
TACTGGAACAAGAACCGTCCTT | 0.0118
TAGTCTTTCATGGTCTCCCTCC | -0.586
TTGCACATGCTGCACCAGGGGG | -1.31
TAATTCAACCTTTTTGTCCTTC | 0.526
TTCTTCTTCAGGGTCTCCCGGA | -0.62
TCAACTTTCATCTTCTTGCACA | -0.596
